Assay outcomes from PubChem BioAssay.
GLP1R inv ag – acts as inverse agonist at human GLP-1 receptor. P43220. HEK293 GLP-1R CRE-luciferase, luminescence, 24 h; GLP-1R form is constitutively active. Potency, µM (highest dose often 38.3 µM), usual class: inhibitors. 410,000 tested, 1.6% active. AID 624417; also: nearly all actives have a fitted effect of over 55% in size
Target sequence (P43220 whole entry, looked up): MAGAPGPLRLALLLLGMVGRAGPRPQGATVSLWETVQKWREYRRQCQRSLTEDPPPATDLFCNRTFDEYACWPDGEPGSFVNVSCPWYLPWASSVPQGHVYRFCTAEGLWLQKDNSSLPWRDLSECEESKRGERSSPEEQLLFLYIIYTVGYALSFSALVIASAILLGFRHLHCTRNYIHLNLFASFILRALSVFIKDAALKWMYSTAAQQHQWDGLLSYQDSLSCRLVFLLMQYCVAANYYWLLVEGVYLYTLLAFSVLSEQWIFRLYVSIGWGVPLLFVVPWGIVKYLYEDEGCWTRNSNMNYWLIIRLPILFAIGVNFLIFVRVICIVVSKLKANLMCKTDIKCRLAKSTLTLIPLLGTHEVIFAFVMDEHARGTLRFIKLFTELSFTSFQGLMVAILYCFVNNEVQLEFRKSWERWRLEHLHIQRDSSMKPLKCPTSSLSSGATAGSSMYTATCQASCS
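HEK293 cells stably co-expressing a cAMP-responsive luciferase reporter and constitutively active GLP-1R were seeded, incubated 12 h, then exposed to compounds for 24 h at 37 C. Luminescence was read 12 min after detection reagent; inverse agonists lower signal.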
GLP1R ag – agonists of human GLP-1 receptor. P43220. HEK293 GLP-1R CRE-luciferase, luminescence, 4-6 h; cells express a hypersensitive GLP-1R form. Potency, µM (series often up to 45.6 µM), most hits filed as activators. 380,000 tested, 0.007% active
GLP1R cytotox – cytotoxicity counter-screen for GLP-1 receptor inverse agonists; HEK293 cAMP-luciferase reporter cells, luminescence, 24 h; Potency, µM (doses to about 38.3 µM), actives largely listed as inhibitors; 410,000 tested, 0.13% active; AID 624418;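 also: loss of luciferase light is scored as toxicity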
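MLSMR compounds, 24 hr on cells at 37 deg C/5% CO2; luminescence after luciferase reagent (12 min RT). Inhibition counted as the undesired cytotoxic outcome.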
A number is an active result; . = inactive; ? = inconclusive; / = not tested or not shown; ! = a repeat was not active. The list is not random: actives were taken first. Their share in the collection is about 1.7%. Calls follow the shape of the dose curve; as a rule, active = well fitted curve in the direction sought with a large enough effect; inconclusive = small, poorly fitted or top-dose-only effect, or another doubt; inactive = no such curve, though single readings can be large; an effect the other way counts as inactive or inconclusive.

SMILES	GLP1R inv ag	GLP1R ag	GLP1R cytotox
Cc1ccccc1NC(=O)Nc1cc(-c2ccccc2)nn1C	.	.	.
Cc1cc(Cl)cc(Br)c1OCCCNCC(C)O (stereo not given)	4µM	.	.
COc1ccc2c(c1)-c1nc(NC(=O)c3cc(OC)c(OC)c(OC)c3)sc1CC2	10µM	/	?
CSCCC(NC(=O)c1ccccc1)C(=O)NCCCn1nc(C)cc1C (stereo not given)	.	.	.
COc1cccc(CN(C)C(=O)CCN(c2ccccc2)S(=O)(=O)c2ccc(C)cc2)c1OC	8.9µM	.	.
COc1ccc(C(=O)NC(c2ccccc2Cl)c2cc(Cl)c3cccnc3c2O)cc1 (stereo not given)	1.8µM	/	.
COC(=O)CCC(=O)Nc1ccc(Cl)c(Cl)c1	.	.	.
Cc1oc(-c2ccc(C(=O)NCCC(C)C)cc2)nc1CN1CCc2ccccc21	?	.	.
COc1ccccc1CNc1ccc(-c2nc(-c3cccc(C)c3)no2)cc1[N+](=O)[O-]	.	/	.
COc1ccc(Nc2nnc(SCC(=O)/C=C3/N(C)c4ccccc4C3(C)C)s2)cc1	11µM	.	.
COc1ccc(CN(CCC(c2ccc3c(c2)OCO3)c2ccccc2OC)C(C)=O)cc1 (stereo not given)	?	/	.
COc1ccc(C(=O)Nc2ccc(-n3nncc3-c3ccc(OC)c(OC)c3)cc2)cc1	.	/	.
CCCCC(O)(c1ccc(F)cc1)C(CN1CCOCC1)c1ccc(Cl)cc1 (stereo not given)	2.8µM	.	.
CN(C)C1(CNC(=O)COc2ccc(C(C)(C)C)cc2)CCCCC1	?	.	.
Cc1cccc(CN2CCC(C(=O)Nc3cccc(-c4cscn4)c3)CC2)n1	.	.	.
CCOc1ccc(C(=O)Nc2c(C)nc(Nc3ccccc3)nc2Nc2ccccc2)cc1OCC	10µM	.	.
Cc1ccc(S(=O)(=O)N(C)c2ccc(OCC(=O)OCc3cccc(Br)c3)cc2)cc1	.	.	.
O=C(Nc1ccccc1)c1cccc(N2CCCS2(=O)=O)c1	.	/	.
COc1ccc(CCN2C(=O)CN(C3CCC(C)CC3)C(=O)C2c2ccc(OC(C)C)c(OC)c2)cc1OC (stereo not given)	.	/	.
COc1cccc(N2C(=O)C(CC(=O)Nc3ccc(F)cc3)N(CCC3=CCCCC3)C2=O)c1 (stereo not given)	10µM	/	?
Cc1ccc(OC(C)C(=O)Nc2ccc(C)c(S(=O)(=O)Nc3ccc(C)cc3C)c2)cc1 (stereo not given)	3.98µM	.	.
Cc1nn(Cc2ccc(Cl)c(Cl)c2)c(C)c1NC(=O)c1cc(CC(C)C)on1	3.2µM	.	.
COc1ccc(NC(=O)c2sc3nc[nH]c(=O)c3c2C)cc1OC	.	.	.
CC(C)(C=O)Cc1cc(C(C)(C)C)c(O)c(C(C)(C)C)c1	11µM	.	.
O=C(Nc1cccc(S(=O)(=O)N2CCCCCC2)c1)C1CCN(C(=O)c2ccc(F)cc2)CC1	?	.	.
SMILES	GLP1R inv ag	GLP1R ag	GLP1R cytotox
Oc1c(I)cc(Cl)c2cccnc12	?	.	?
CC(C)c1ccc(/C=C(\c2nc3ccccc3[nH]2)S(=O)(=O)c2ccccc2)cc1	?	.	.
COc1ccc2oc(=O)c(C(=O)NCCc3c(C)[nH]c4c(C)cccc34)cc2c1	?	.	.
c1ccc(-c2cn(-c3ccccc3)c3ncnc(N4CCN(c5ccccc5)CC4)c23)cc1	.	/	.
Cc1ccc(O)c(NC(=O)c2onc(C)c2Cl)c1	.	.	.
Cc1c(C(=O)NCCc2ccc(S(N)(=O)=O)cc2)sc2nc3n(c(=O)c12)CCCC3	.	/	.
Cc1ccc(Cl)cc1-n1ncc2c(NCCCc3ccccc3)ncnc21	11µM	/	.
COc1ccc(-n2c(C)cc(C(=O)Cn3c(NCCO)nc4ccccc43)c2C)cc1	10µM	.	.
CSc1ccc(S(=O)(=O)N2c3ccccc3CC2C)cc1 (stereo not given)	5.01µM	.	.
Cc1cccc(NC(=O)CSC2=Nc3ccccc3C3=NC(CCC(=O)NCc4ccc(F)cc4)C(=O)N23)c1 (stereo not given)	.	/	.
Cc1ccccc1[C@@]1(C)ON(c2ccccc2C(F)(F)F)C1=O	11µM	.	.
O=C(Nc1ccc(Cl)cc1)N1CCCN(c2ccc(C(F)(F)F)cc2[N+](=O)[O-])CC1	2.8µM	.	?
O=C(c1cc(COc2ccc3ncccc3c2)on1)N1CCCC1	.	.	.
OC(COc1ccccc1)CN1CCN(Cc2ccc3c(c2)OCO3)CC1 (stereo not given)	.	.	.
Cc1cc(OC(C)C(=O)Nc2cccc(-c3nc4ccccc4o3)c2)cc(C)c1Cl (stereo not given)	?	/	.
COc1ccc(C=C(C(=O)c2ccccc2)C(=O)c2ccccc2)cc1	?	.	.
O=C(CC1C(=O)N(c2ccc(F)cc2)C(=O)N1Cc1cccnc1)Nc1ccc(F)cc1 (stereo not given)	.	/	.
CCCn1c(NC(=O)c2ccccc2)nc2ccccc21	11µM	.	?
NC(N)=NCCCC(N)C(=O)O (stereo not given)	/	.	/
O=C(OC1CCCCC1=O)c1ccc(F)c(S(=O)(=O)N2CCOCC2)c1 (stereo not given)	.	.	.
COc1ccc(Cl)cc1NC(=O)Cn1cc(S(=O)(=O)Cc2cccc(Cl)c2)c2ccccc21	?	/	.
CCN(CC)C(=O)Oc1ccc(Cl)c2cccnc12	.	.	.
COc1ccc(C(C)=O)cc1COc1nc(C)nc2ccccc12	.	.	.
O=C(C[C@H]1C=C[C@@H](NC(=O)Cc2cccnc2)[C@@H](CO)O1)NCc1ccc2c(c1)OCO2	.	/	.
COc1ccc(-c2cc3nc(-c4ccccc4)cc(N4CCC(O)CC4)n3n2)cc1	7.94µM	.	?
SMILES	GLP1R inv ag	GLP1R ag	GLP1R cytotox
CC(C)N(C(=O)[C@H]1CC(CC(=O)NC(C)(C)C)C(=O)N2CCc3c([nH]c4ccccc34)[C@]12C)C(C)C (stereo not given in full)	.	.	.
Cc1cc(-c2nnc(SCC(=O)Nc3ccccc3C(F)(F)F)o2)c(C)n1-c1ccccc1	0.89µM	.	.
Cc1ccc(NCCCn2cnc(C(=O)Nc3ccc(C)c(C)c3)n2)cc1C	.	.	.
COc1ccc(Br)cc1Cn1nnc(C(=O)Nc2cccc(SC)c2)c1N	?	.	.
COc1ccc(NC(=O)CN(C)C(=O)/C=C/c2cn(-c3ccccc3)nc2-c2ccc(C)cc2)cc1	?	.	.
CC1Cc2ccccc2N1S(=O)(=O)c1cnc(Cl)c(Cl)c1 (stereo not given)	?	.	.
CC1CCN(S(=O)(=O)c2cc(C(=O)NCc3ccccc3)n(C)c2)CC1	.	.	.
Fc1ccccc1C1c2cccn2CCN1C(=S)Nc1cccc(Br)c1 (stereo not given)	.	.	.
N#Cc1cccc(NC(=O)c2cc(C3CCCCN3C(=O)c3ccccc3)on2)c1 (stereo not given)	?	.	.
CC1(C(=O)NS(=O)(=O)c2ccccc2C(F)(F)F)CCN1C(=O)CCC1CCCC1 (stereo not given)	.	.	.
COc1ccccc1CN1CCN(C2CCN(C(=O)Nc3ccccc3)CC2)C(=O)C1=O	.	/	.
